# Measurements as given in PubChem BioAssay (NCI).
# The panel holds about 83,000 compounds, 20% with a hit somewhere; the sample as a whole holds those more often.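 Percent growth is the endpoint: 0 to 100 indicates growth inhibition (40 means 60% inhibition), 0 means no net growth, and negative values indicate cell death.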 Values without a mark were called inactive. The source made the active and inactive calls.
# Test system: CCRF-CEM leukemia
# Experiment: NCI-60 one-dose screen, 48 h (100 = growth as untreated, 0 = no growth, -100 = all killed)
# Settings: 10 µM unless noted
# Method: Growth inhibition of the CCRF-CEM human tumor cell line is measured as a screen for anti-cancer activity. Cells are grown in 96 well plates and exposed to the test compound for 48 hours. Compounds are tested at a single concentration, which is 10^-5 M for most compounds. The reported endpoint is percent growth (GI% or GIPRCNT), where numbers from 0 - 100% represent growth inhibition, and numbers from -100% - 0 represent cell death. For example, a value of 40 represents 60% growth inhibition. A value of 0 means no net growth occurred over the course of the experiment. A value of -40 indicates 40% of cells at the beginning of the experiment died by the end of the experiment. A value of -100 means all cells are dead at the end of the experiment.
# NCI-60 Human Tumor Cell Lines Screen was performed using the standard one-dose NCI protocol, which is described in more detail at https://dtp.cancer.gov/discovery_development/nci-60/default.htm.
# Compounds with GIPRCNT values below 10 were considered active. Activity score was based on GIPRCNT using the following formula: […]
# Score is 0 for GIPRCNT values of 100 or above, 50 for GIPRCNT values of 0, and 100 for GIPRCNT values of -100.
row,SMILES,growth
1,FC(F)(F)Oc1ccc2c(c1)C[C@H]1C[C@@H](c3ccoc3)N2O1,102%
2,Cc1nc2cc(Nc3nc(Nc4ccc(F)cc4)nc(N4CCN(C)CC4)n3)ccc2n1Cc1ccccc1,-7.07% (active)
3,Cn1c2ccccc2c2nn(C(=O)c3ccccc3)c(=O)nc21,96.9%
4,CCCCCn1c(=N)n(CC(O)COc2cccc(C)c2)c2ccccc21 (stereo not given),8.45% (active)
5,O=C1/C(=C/c2ccc(Cl)cc2)N=C(c2ccccc2)N1CCc1cccs1,85.9%
6,Cc1ccc(S(=O)(=O)N2CCc3ccc(O)c4c3C2CCc2ccccc2-4)cc1 (stereo not given),83%
7,Cc1cc(=O)oc2c1ccc1oc(C(=O)c3ccccc3)c(C)c12,69.1%
8,O=C1c2ccccc2-c2nnc(-c3ccc(Br)cc3)cc21,20.7%
9,O=S(=O)(Nc1ncccn1)c1ccc(Nc2ccc3nnc(-c4ccncc4)n3n2)cc1,94.3%
10,COC(=O)[C@@H]1CCCN1C(=O)[C@@H]1CCCN1C(=O)[C@@H](Cc1c[nH]c2ccccc12)NC(=S)Nc1cc(C(F)(F)F)cc(C(F)(F)F)c1,19.9%
11,CCCCCCCC/C=C\CCCCCCCCOc1cccc(CC(=O)NCC[N+]2(C)CCOCC2)c1,61.6%
12,COc1ccc(/C=C/C(=O)N2CCC(O)CC2)cc1OC1CCCC1,119%
13,NS(=O)(=O)c1ccc(C(=O)N/N=C(\CS(=O)(=O)c2ccccc2)c2cc3cc(Br)ccc3o2)cc1,118%
14,COc1ccc(NS(=O)(=O)c2ccc(-c3cnc(C4CC4)o3)cc2)cc1,76.2%
15,Cc1nc2nc(C(F)(F)F)[nH]c2nc1C,93.3%
16,COc1cc2cc(Oc3ccc(NC(=O)Nc4ccc(Cl)c(C(F)(F)F)c4)cc3)c(C)nc2cc1OCCN1CCCCC1,3.86% (active)
17,O=C1N/C(=C\c2ccccc2)c2ncccc21,97.7%
18,COc1ccc(OC)c(C2C(C#N)=C(N)Oc3cc(O)ccc32)c1 (stereo not given),88.2%
19,CCOC(=O)c1cnn(CC(O)c2ccc(F)cc2)c1NC(=O)Nc1ccccc1F (stereo not given),96.9%
20,O=C1OCC2=C1C(c1ccc3c(c1)OCO3)CC(=O)N2c1cccc(Cl)c1 (stereo not given),90.9%

row,SMILES,growth
1,COc1cc(C2=NN(c3ccc(S(N)(=O)=O)cc3)C(c3ccc(Cl)cc3)C2)cc(OC)c1OC (stereo not given),20.7%
2,O=C(NCc1ccco1)C1CCN(S(=O)(=O)c2ccc(Cl)cc2)CC1,-22.6% (active)
3,Cc1ccc(C)c2c1sc1nc3nc4sc5ccccc5n4c(=N)c3c(=O)n12,81.1%
4,Cc1ccc(S(=O)(=O)N2CCc3ccc(O)c4c3C2Cc2ccc3c(c2-4)OCO3)cc1 (stereo not given),-11.9% (active)
5,COc1cccc(C2CC(=O)Nc3cc4c(cc32)OCO4)c1OC (stereo not given),82.1%
6,COc1nc2c(cc1S(=O)(=O)c1ccccc1)CCc1c-2cnn1-c1ccccc1,68.6%
7,COc1ccc(-c2c3c(N)c4c(nc3nc3c2c(C)nn3-c2ccccc2)CCCC4)cc1,23.2%
8,O=C(N/N=C/c1ccc2c(c1)OCO2)c1cnn2c1NC(c1ccccc1)C2 (stereo not given),67.7%
9,O=c1[nH]c(=S)c2c(n1CCCO)CCC2,103%
10,Fc1ccccc1Nc1ccc2nnc(-c3ccncc3)n2n1,96.1%
11,COc1cc(/C=N/NC(=O)c2cnn3c2NC(c2ccccc2)C3)cc(OC)c1OC (stereo not given),79.7%
12,O=C(N/N=C/c1ccc(F)cc1)c1[nH]c2ccc(I)cc2c1-c1ccccc1,39.2%
13,CCCC1=NNC(=O)C1,100%
14,COC(=O)[C@@]12CC[C@@H](C)[C@]3(C[C@@H](c4ccoc4)OC3=O)[C@H]1CC[C@@H]1O[C@@]12C,107%
15,COc1ccc(Nc2[nH]n(C3=Nc4ccccc4Sc4ccccc43)c(=O)c2C#N)cc1,50.2%
16,COc1ccc(NC(=O)COc2ccccc2)c(C(N)=O)c1,6.03% (active)
17,COc1cc(C2CC(=O)Nc3c2ccc2ccccc32)cc(Br)c1OC (stereo not given),-25.7% (active)
18,Cc1ccc(NS(=O)(=O)c2ccc(-c3cnc(C4CC4)o3)cc2)cc1,35.5%
19,COc1ccc(C2=NOC(CC(=O)N(CCO)CCO)C2)cc1OC1CCCC1 (stereo not given),112%
20,COc1cc(CNCCCN2C(=O)c3ccc4c5c(ccc(c35)C2=O)C(=O)N(CCCNCc2cc(OC)c(OC)c(OC)c2)C4=O)cc(OC)c1OC,0.649% (active)
